The list is not random: actives were taken first. Their share in the collection is about 1.4%.
Yeast superoxide = yeast age-related superoxide inhibition as caloric restriction mimetic. S. cerevisiae aged cells, superoxide DHE fluorescence; hits give low values. AID 2690. superoxide response (% of plate mean), % at 10 µM. actives 0.18% (n = 330,000);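 active = superoxide response under a set limit, about three screen SD below normal, cut at about 65% in these data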;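 note: yeast aged for seven days with compound at 30 °C before DHE staining; 100% = average MFI of all compound-treated wells on the plate with controls excluded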
Cardio protect = modulators protecting cardiomyocytes from myocardial damage. H9c2 cardiomyocytes, H2O2 injury protection, ATPLite, 2 h. protection from H2O2 cell death, % at 20 µM. actives 0.63% (n = 360,000). AID 588492;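 active = compounds giving at least 50% protection of heart cells from peroxide-induced death in the single-dose screen, raw or plate-pattern-corrected value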;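 note: 0% = DMSO wells with peroxide and 100% = DMSO wells without peroxide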
V-ATPase pH = alters yeast V-ATPase proton transport. S. cerevisiae, pHLuorin cytosolic pH fluorescence. response, % at 10 µM. actives 0.37% (n = 350,000). AID 504577; in the data active = response mostly above about 7.3%, no sharp cut-off; inactive = mostly below about 5.4%; note: actives read high
MIN6 prolif-1 = induces beta-cell replication in MIN6 cells; MIN6 cells proliferation, ATPlite luminescence, 48 h; cells starved in 0.2% serum; 100% = growth in 10% serum; AID 2380; actives 0.29% (n = 330,000); proliferation, % at 10 µM;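 active = compounds whose signal lies at least 3.5 SD above the mean of all wells on their plate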;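 note: 0% = DMSO-treated cells in low-serum medium and 100% = 10% serum control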
p-CIP stab down = p/CIP protein destabilization; Q05BA5; F442A p/CIP-EGFP cells, EGFP fluorescence, 16 h; decrease of EGFP signal, % at 10 µM; actives 0.01% (n = 290,000); AID 1984;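 active = EGFP signal decrease of at least 30% at 10 µM or well 3 SD below plate mean, unless failing retest; inactive = the rest, including hits failing retest or dose response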
HSV replic up = increases HSV replication in cells; actives 0.005% (n = 220,000); HSV replication augmentation in cells, fold increase; AID 1956; maximum fold increase; in the data active = maximum fold increase above about 1.5; tested in PC3 cells
MIN6 prolif-2 = confirmation of inducers of beta-cell replication in MIN6 cells; shares compounds with MIN6 prolif-1; MIN6 beta-cell proliferation, ATPlite luminescence, 48 h; cells kept in 0.2% serum; scaled between 0.2% and 10% serum; 920 tested, under 10 active; proliferation increase, % at 50 µM;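 active = proliferation increase above 40% at any of the four tested concentrations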
* marks the source's active call; other numbers are inactive results; i = inactive; nt = no result given.

SMILES | Yeast superoxide | Cardio protect | V-ATPase pH | MIN6 prolif-1 | p-CIP stab down | HSV replic up | MIN6 prolif-2
Cc1ccc(-c2nn(-c3ccccc3)c3[nH]c(=O)c(CNCCN(C)C)cc23)cc1 | nt | nt | nt | nt | -4 | nt | nt
CCOc1ccc(-c2nc(-c3cccnc3)no2)cc1OCC | 98 | 14 | -5 | 9.7* | 0 | i | -1
CCOc1ccc(CCNC(=O)CCCn2c(=O)c3cccn3c3cccnc32)cc1OCC | 88 | 8 | 3 | 17* | 0 | nt | 1
Cc1ccc2nc(-c3ccccc3)cc(C(=O)N(C)CC(=O)Nc3ccccc3Br)c2c1 | 106 | 6 | 0 | -4 | nt | nt | nt
O=C(Nc1c(Cl)cc(Cl)cc1C(=O)NCCN1CCOCC1)c1ccc(Cl)cc1Cl | 88 | 25 | 3 | 8.7* | -6 | i | 1
CCC(C(=O)Nc1cc(C)nn1-c1nc(C)cc(C)n1)c1ccccc1 (configuration not stated) | 97 | -1 | -1 | 6.1* | -32 | i | -6
COc1nc(N/N=C/c2ccc(C)cc2)nc(N2CCCCC2)n1 | 106 | -4 | 0 | 7.4* | 6 | i | -1
CCOc1ncccc1C(=O)Nc1ccc(C)cn1 | 100 | -3 | 3 | 11* | -7 | nt | 2
CCc1nc2sc(C#N)c(N)c2c2c1CCCC2 | 89 | 0 | -3 | 6.3* | nt | i | 3
CNC(=O)C[C@H]1C(=O)N(c2ccccc2)C[C@@H]1CSC | nt | 3 | 0 | nt | nt | nt | nt
CC1CCC(n2c(=S)[nH]c3ccccc3c2=O)CC1 (configuration not stated) | 103 | 3 | 0 | 11* | -7 | i | -4
COc1ccc(C(C)=O)cc1CSc1nncn1-c1ccccc1 | 100 | 8 | -1 | 0 | -9 | i | nt
COc1cc(/C=C/c2[nH]c(=O)[nH]c(=O)c2[N+](=O)[O-])cc(OC)c1O | 103 | 1 | -3 | 5.7* | 3 | nt | -4
CCc1nc2ccccc2n1CC(O)COCC1CC=CCC1 (configuration not stated) | 118 | -5 | -2 | 12* | -8 | i | -3
CCn1c(SCC(=O)N/N=C/c2ccc(OC)c(OC)c2)nc2ccccc21 | 88 | -1 | 1 | 7.8* | -9 | i | 1
CC1=NCC(C)c2c1[nH]c1ccccc21 (configuration not stated) | 107 | 0 | 0 | 7.0* | -4 | i | -1
O=C(Cc1cccc(NC(=O)C2CCN(S(=O)(=O)c3cccc([N+](=O)[O-])c3)CC2)c1)Nc1cccc(C(=O)N2CCCCC2)c1 | nt | 4 | 2 | nt | nt | nt | nt
COc1ccc2c(c1)C=C([C@@H]1C[C@H]3CN(c4ccccc4)C(=O)[C@]34CCCN14)CO2 | 99 | -4 | 0 | 3 | -4 | i | nt
CCNC(=O)COC(=O)c1ccc(S(=O)(=O)N2CCCCCC2)cc1 | 97 | 2 | -1 | 5.4* | -4 | i | 0
COc1ccc(OC)c(S(=O)(=O)N2CCCC2C(=O)NC(C)c2ccccc2)c1 (configuration not stated) | 114 | 7 | 0 | 0 | 4 | nt | nt
CC(=O)Oc1ccc(NC(=O)Cc2ccccc2)cc1 | 88 | 6 | -7 | -2 | 8 | i | nt
CCOC(=O)C1=C[C@@H](c2ccccc2)N(S(=O)(=O)c2ccc(C)cc2)[C@H]1c1ccc(F)cc1 | nt | -2 | nt | nt | nt | nt | nt
CCc1ccccc1N(C(=O)c1snc(C(N)=O)c1N)C(C(=O)NCC1CCCO1)c1ccc(N(C)C)cc1 (configuration not stated) | nt | 4 | 0 | 8.7* | -9 | nt | -1
O=c1c2ccccc2[nH]c(=S)n1C1CCCCC1 | 100 | -6 | -13 | -1 | -10 | i | nt
O=C1OC(Nc2ccc3c(c2)OCO3)c2ccccc21 (configuration not stated) | 87 | 18 | 2 | 5.0* | -11 | i | -6
SMILES | Yeast superoxide | Cardio protect | V-ATPase pH | MIN6 prolif-1 | p-CIP stab down | HSV replic up | MIN6 prolif-2
O=C(NCc1cccs1)c1ccc2sc(COCCO)nc2c1 | nt | 6 | nt | nt | nt | nt | nt
CC(C)=CC/C=C1\CCC(C(=O)O)C(C(=O)O)C1 (configuration not stated) | 98 | 37 | 2 | 5.5* | -3 | i | -2
CCCCC(=O)Nc1cc(OC)c(NC(=S)Nc2ccc(OC)cc2)cc1OC | nt | -5 | 0 | nt | nt | nt | nt
Cc1ccc(NC(=O)CSc2nnc(-c3ccccn3)n2N)cc1F | 86 | 7 | -2 | -1 | -4 | i | nt
COc1cc(-c2cc(C(=O)Nc3ccccc3N3CCOCC3)c3ccccc3n2)cc(OC)c1OC | 108 | 89* | 0 | -3 | -12 | i | nt
Cc1cc(F)ccc1-c1cc(C(=O)NC(C)C)[nH]n1 | nt | -6 | nt | nt | nt | nt | nt
COc1ccc(C(=O)C2CCCN(C(=O)c3ccc4cc[nH]c4c3)C2)c(C)c1 (configuration not stated) | 100 | 4 | 0 | -3 | -3 | i | nt
O=C(Cc1ccccc1)Oc1coc(CSc2ncccn2)cc1=O | 87 | 12 | -1 | -3 | 8 | i | nt
COc1ccc(NC(=O)CN(C)C(=O)CN2C(=O)NC3(CCCC3)C2=O)cc1 | 106 | 4 | -4 | 16* | nt | nt | -2
COc1ccc(-c2cc3nc(C)cc(N4CCN(C(=O)c5ccoc5)CC4)n3n2)cc1 | nt | 54* | 2 | nt | nt | nt | nt
O=C(O)CNC(=S)N(Cc1ccc(F)cc1)C1CCCCC1 | 97 | -4 | -1 | 8.2* | -5 | i | -2
CN(C)/C=N/c1c(C#N)cnn1-c1ncnc2sc(-c3ccccc3)cc12 | 113 | 12 | -1 | 12* | 2 | i | -6
O=S(=O)(CCc1ccccc1)CS(=O)(=O)CCc1ccccc1 | nt | -3 | 1 | nt | nt | nt | nt
c1cncc(-c2nc(N3CCOCC3)c3ccccc3n2)c1 | 100 | 14 | 4 | 4.8* | -1 | i | 2
CCOc1ccc(C(=O)N2CCN(c3ccccc3)CC2)cc1OCC | 87 | -3 | 1 | -6 | -3 | i | nt
O=P(O)(CCCP(=O)(O)CCc1ccccc1)CCc1ccccc1 | 97 | 3 | 0 | 8.8* | 2 | i | -4
Nc1cc(=O)[nH]c(SCC(=O)c2ccc(F)cc2)n1 | 101 | -1 | -2 | 8.3* | -11 | nt | 0
CCOC(=O)C1=CCC(c2ccccc2)N(S(=O)(=O)c2ccccc2C)C1 (configuration not stated) | nt | 1 | nt | nt | nt | nt | nt
CCc1nnc(NC(=O)OCc2ccccc2)s1 | 113 | -5 | -3 | 6.0* | -12 | i | -2
CC(=O)Oc1ccc(N(C(C)=O)S(=O)(=O)c2ccc(Cl)cc2)c2ccccc12 | 104 | -18 | 18* | -4 | 2 | nt | nt
COc1ccc([C@H]2N[C@]3(CCCN(CC4CCCCC4)C3=O)[C@H]3C(=O)N(Cc4ccccc4)C(=O)[C@@H]23)cc1 | nt | 3 | 2 | nt | nt | nt | nt
